Assay results: PubChem BioAssay (EPA / NIEHS)
Several values for one entry are separate records, joined by “and”; a condition that tells them apart may be missing. Equal values may be shown once. Inconclusive results are not listed. A structure can be active in one record and inactive in another. Activity calls are given as the source filed them. Rule for the calls, unless noted: active = hit-call score of the fitted dose curve at least 0.9, where 1 is the maximum; inactive = score below 0.9.

Experiments:
[1] = ATG_PXRE_CIS: Attagene CIS-FACTORIAL HepG2 Assay for human Pregnane X Receptor Element (PXRE) (AID 2282957); conditions: HepG2 Attagene CIS-FACTORIAL PXRE reporter, mRNA; actives raise or lower the signal
Method in brief: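 Multiplexed cis-reporter assay in transiently transfected human HepG2 cells; 24 h chemical exposure. Reporter transcripts quantified by RT-PCR with fluorescent labeling and capillary electrophoresis.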

[2] = ATG_PPRE_CIS: Attagene CIS-FACTORIAL HepG2 Assay for human Peroxisome Proliferator-activated Response Element (PPRE) (AID 2282958); conditions: HepG2 PPRE cis-element reporter, Attagene transcription factor profiling; actives raise or lower the signal
Method in brief: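 DMSO served as negative control and baseline for bidirectional curve fitting. Signal came from PPRE-regulated reporter mRNA in HepG2 cells, measured 24 h post-dosing by RT-PCR, 6-FAM primer extension and capillary electrophoresis.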

[3] = ATG_RORE_CIS: Attagene CIS-FACTORIAL HepG2 Assay for human RAR-related Orphan Receptor Element (RORE) (AID 2282959); conditions: HepG2 Attagene cis-factorial RORE reporter, mRNA; actives raise or lower the signal
Method in brief: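 Transfect HepG2 with MRTUs; treat 24 h; extract RNA; RT with oligo(dT); PCR with reporter-specific primers; 6-FAM primer extension; HpaI digest 2 h at 37 C; capillary electrophoresis. Fit vs DMSO, bidirectional.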

[4] = ATG_Sox_CIS: Attagene CIS-FACTORIAL HepG2 Assay for human SRY-box transcription factor (SOX) (AID 2282960); conditions: HepG2 Attagene cis-factorial SOX reporter, mRNA; actives raise or lower the signal
Method in brief: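 Fluorescence-labelled cDNA fragments from reporter transcripts, sized by CE, give the signal. Cells: HepG2, transiently transfected with cis-regulated reporter units. Exposure 24 h; DMSO negative control; bidirectional curve fitting.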

[5] = biological target: Transcription factor Sp1 (Homo sapiens) (UniProt P08047); test: ATG_Sp1_CIS: Attagene CIS-FACTORIAL HepG2 Assay for human Specificity Protein 1 (Sp1) (AID 2282961); conditions: HepG2 Sp1 cis-reporter transcription, actives raise or lower the signal
Method in brief: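 Chemicals are dosed onto HepG2 cells transfected with multiple cis-promoter reporter constructs, and after 24 h reporter RNA is reverse-transcribed, PCR-amplified and resolved by capillary electrophoresis for fluorescence quantitation; activity is scored up or down against DMSO.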

[6] = ATG_SREBP_CIS: Attagene CIS-FACTORIAL HepG2 Assay for human Sterol Regulatory Element Binding (SREBP) (AID 2282962); conditions: HepG2 Attagene cis-factorial SREBP reporter, mRNA; actives raise or lower the signal
Method in brief: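 HepG2 cells transiently transfected with multiplexed cis-element reporter units report endogenous transcription factor activity. After 24 h of chemical exposure, reporter mRNA was quantified by RT-PCR, 6-FAM labelling, HpaI digestion and capillary electrophoresis; bidirectional fits used DMSO as baseline.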

[7] = biological target: Signal transducer and activator of transcription 3 (Homo sapiens) (UniProt P40763); test: ATG_STAT3_CIS: Attagene CIS-FACTORIAL HepG2 Assay for human Signal Transducer and Activator of Transcription 3 (STAT3) (AID 2282963); conditions: HepG2, Attagene cis-factorial STAT3 reporter transcription; actives raise or lower the signal
Method in brief: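 Transcript-level reporter assay. HepG2 transient MRTU transfection, 24 h exposure, fluorescence detection after RT-PCR and CE; DMSO baseline.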

[8] = ATG_TAL_CIS: Attagene CIS-FACTORIAL HepG2 Assay for human TAL Basal Promoter (AID 2282966); conditions: HepG2 Attagene cis-factorial TAL promoter reporter; actives raise or lower the signal;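 note: background control endpoint measuring basal TAL promoter reporter mRNA not a specific factor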
Method in brief: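 Steps: transfect HepG2 with multiple reporter transcription units; dose 24 h; isolate RNA, reverse-transcribe, PCR-amplify, label with 6-FAM, digest with HpaI; resolve by capillary electrophoresis. Bidirectional fitting against DMSO baseline.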

[9] = ATG_TGFb_CIS: Attagene CIS-FACTORIAL HepG2 Assay for human Transforming Growth Factor (TGF) (AID 2282967); conditions: HepG2 Attagene CIS TGFb reporter, mRNA transcription; actives raise or lower the signal
Method in brief: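 Cells were dosed for 24 hours, after which total RNA was reverse-transcribed and reporter sequences amplified, labeled and sized by capillary electrophoresis. Activity was fitted in both directions against DMSO.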

[10] = ATG_VDRE_CIS: Attagene CIS-FACTORIAL HepG2 Assay for human Vitamin D Receptor Element (VDRE) (AID 2282968); conditions: HepG2 VDRE cis-reporter transcription, actives raise or lower the signal
Method in brief: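 RT-PCR/CE readout of reporter mRNA; HepG2, transient transfection, 24 h dosing; DMSO baseline; bidirectional analysis.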

[11] = biological target: Nuclear receptor subfamily 1 group I member 3 (Homo sapiens) (UniProt Q14994); test: ATG_CAR_TRANS: Attagene TRANS-FACTORIAL HepG2 Assay for human Constitutive Androstane Receptor (CAR) (AID 2282969; active = hit-call score of the fitted dose curve at least 0.9, where 1 is the maximum;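 note: activators raise reporter mRNA above DMSO so AC50 marks induction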); conditions: HepG2 Attagene TRANS-FACTORIAL CAR reporter
Method in brief: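 HepG2 cells transiently transfected with multiplexed GAL4-UAS reporter units expressing chimeric NR-Gal4 proteins; compound exposure 24 h. Reporter mRNA measured by RT-PCR, 6-FAM labelling, HpaI digestion and capillary electrophoresis; gain-of-signal fitted against DMSO baseline.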

[12] = biological target: X-box-binding protein 1 (Homo sapiens) (UniProt P17861); test: ATG_Xbp1_CIS: Attagene CIS-FACTORIAL HepG2 Assay for human X-box Binding Protein 1 (XBP1) (AID 2282972); conditions: HepG2 XBP1 cis-element reporter, Attagene multiplex; actives raise or lower the signal
Method in brief: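 HepG2 cells transiently transfected with cis-regulated multiple reporter transcription units; endogenous transcription factor activity measured 24 hours after chemical dosing. Reporter mRNA quantified by RT-PCR, 6-FAM primer extension, HpaI digestion and capillary electrophoresis; bidirectional fitting versus DMSO.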

[13] = ATG_M_19_TRANS: Attagene TRANS-FACTORIAL HepG2 Assay for M19 Transcription Factor (Internal Marker) (AID 2282974; active = hit-call score of the fitted dose curve at least 0.9, where 1 is the maximum); conditions: HepG2 Attagene TRANS-FACTORIAL M19 internal marker reporter
Method in brief: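 Multiplexed TRANS format: HepG2 liver cells bearing transient GAL4-UAS reporter units, chemical treatment 24 h, reporter transcripts quantified by RT-PCR plus capillary electrophoresis. DMSO defines baseline.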

[14] = ATG_GAL4_TRANS: Attagene TRANS-FACTORIAL HepG2 Assay for GAL4 (Internal Marker) (AID 2282976; active = hit-call score of the fitted dose curve at least 0.9, where 1 is the maximum); conditions: HepG2 Attagene TRANS GAL4 internal marker reporter
Method in brief: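 Liver HepG2 line bearing multiplexed GAL4-UAS reporter constructs; 24 h chemical treatment. Transcripts were quantified as fluorescent fragments on capillary electrophoresis after RT-PCR and HpaI cut, with activity fitted upward from DMSO.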

[15] = biological target: Glucocorticoid receptor (Homo sapiens) (UniProt P04150); test: ATG_GR_TRANS: Attagene TRANS-FACTORIAL HepG2 Assay for human Glucocorticoid Receptor (GR) (AID 2282978; active = hit-call score of the fitted dose curve at least 0.9, where 1 is the maximum;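 note: activators score as hits since higher reporter transcript over DMSO is fitted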); conditions: HepG2 Attagene TRANS GR reporter, mRNA transcription
Method in brief: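 Transiently transfected HepG2 cells express chimeric NR-GAL4 proteins acting on GAL4-UAS reporter units. Compounds are applied for 24 h. mRNA induction over DMSO is measured by capillary electrophoresis.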

[16] = ATG_TA_CIS: Attagene CIS-FACTORIAL HepG2 Assay for human TA Basal Promoter (AID 2282964); conditions: HepG2 Attagene CIS-factorial TA basal promoter reporter; actives raise or lower the signal
Method in brief: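 Steps: transfect HepG2 with MRTUs; dose 24 h; isolate RNA, DNase-treat, reverse-transcribe; PCR and FAM-label reporter cDNA; digest with HpaI 2h at 37 C; run capillary electrophoresis. Activity fitted both directions against DMSO.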

[17] = biological target: Estrogen receptor (Homo sapiens) (UniProt P03372); test: ATG_ERa_TRANS: Attagene TRANS-FACTORIAL HepG2 Assay for human Estrogen Receptor alpha (ERa) (AID 2282970; active = hit-call score of the fitted dose curve at least 0.9, where 1 is the maximum); conditions: HepG2 Attagene TRANS ERa GAL4 reporter, mRNA
Method in brief: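 Multiplexed cell-based reporter format in HepG2: chimeric ERa-Gal4 protein drives GAL4-UAS reporter transcription. Fluorescent reporter mRNA quantified by capillary electrophoresis 24 hours after dosing; endpoint fitted as signal gain against DMSO.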

[18] = biological target: Steroid hormone receptor ERR1 (Homo sapiens) (UniProt P11474); test: ATG_ERRa_TRANS: Attagene TRANS-FACTORIAL HepG2 Assay for human Estrogen-Related Receptor alpha (ERRa) (AID 2282971; active = hit-call score of the fitted dose curve at least 0.9, where 1 is the maximum); conditions: HepG2 Attagene TRANS reporter, ERRa transactivation
Method in brief: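 Signal gain relative to DMSO for an ERRa-Gal4 chimeric receptor, read as reporter mRNA by RT-PCR/capillary electrophoresis. Human HepG2 liver cells, transient multiplex reporter transfection, 24 h chemical exposure.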

[19] = ATG_TCF_b_cat_CIS: Attagene CIS-FACTORIAL HepG2 Assay for human T-Cell-Factor with beta-catenin (TCF/b-cat) (AID 2282965); conditions: HepG2 TCF/beta-catenin cis-reporter transcription, actives raise or lower the signal
Method in brief: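 Using capillary electrophoresis as the read-out, labelled reporter cDNA fragments from transiently transfected HepG2 were sized and quantified. Exposure lasted 24 hours; activity in either direction was referenced to DMSO.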

[20] = biological target: Estrogen-related receptor gamma (Homo sapiens) (UniProt P62508); test: ATG_ERRg_TRANS: Attagene TRANS-FACTORIAL HepG2 Assay for human Estrogen-Related Receptor gamma (ERRg) (AID 2282977; active = hit-call score of the fitted dose curve at least 0.9, where 1 is the maximum;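 note: hits increase reporter signal over DMSO so potencies reflect activators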); conditions: HepG2 Attagene TRANS reporter, ERRg transactivation
Method in brief: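 Transfect HepG2 with multiple GAL4-UAS reporter transcription units; dose chemicals 24 h; isolate RNA, reverse-transcribe with oligo(dT), PCR-amplify, label with 6-FAM, digest with HpaI; size fragments by capillary electrophoresis. DMSO serves as negative control.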

Measured: AC50

Chain of Estrogen receptor (Homo sapiens) (P03372 whole entry, looked up, the tested form may be a part): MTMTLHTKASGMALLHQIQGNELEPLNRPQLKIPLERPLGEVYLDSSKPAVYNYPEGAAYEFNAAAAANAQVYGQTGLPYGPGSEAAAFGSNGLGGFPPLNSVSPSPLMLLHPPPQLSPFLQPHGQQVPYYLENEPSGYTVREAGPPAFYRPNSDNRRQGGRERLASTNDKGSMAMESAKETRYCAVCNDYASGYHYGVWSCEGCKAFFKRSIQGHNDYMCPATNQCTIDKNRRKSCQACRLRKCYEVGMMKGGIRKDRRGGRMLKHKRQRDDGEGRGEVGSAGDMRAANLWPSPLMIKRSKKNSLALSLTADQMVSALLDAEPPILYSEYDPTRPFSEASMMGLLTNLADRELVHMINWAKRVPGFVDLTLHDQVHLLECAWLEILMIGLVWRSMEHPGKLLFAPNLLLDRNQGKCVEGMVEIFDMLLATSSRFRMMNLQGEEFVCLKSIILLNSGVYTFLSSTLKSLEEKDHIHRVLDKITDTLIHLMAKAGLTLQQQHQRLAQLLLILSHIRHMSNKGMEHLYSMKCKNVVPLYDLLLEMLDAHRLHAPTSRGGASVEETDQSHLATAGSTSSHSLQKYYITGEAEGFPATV
Chain of Signal transducer and activator of transcription 3 (Homo sapiens) (P40763 whole entry, looked up): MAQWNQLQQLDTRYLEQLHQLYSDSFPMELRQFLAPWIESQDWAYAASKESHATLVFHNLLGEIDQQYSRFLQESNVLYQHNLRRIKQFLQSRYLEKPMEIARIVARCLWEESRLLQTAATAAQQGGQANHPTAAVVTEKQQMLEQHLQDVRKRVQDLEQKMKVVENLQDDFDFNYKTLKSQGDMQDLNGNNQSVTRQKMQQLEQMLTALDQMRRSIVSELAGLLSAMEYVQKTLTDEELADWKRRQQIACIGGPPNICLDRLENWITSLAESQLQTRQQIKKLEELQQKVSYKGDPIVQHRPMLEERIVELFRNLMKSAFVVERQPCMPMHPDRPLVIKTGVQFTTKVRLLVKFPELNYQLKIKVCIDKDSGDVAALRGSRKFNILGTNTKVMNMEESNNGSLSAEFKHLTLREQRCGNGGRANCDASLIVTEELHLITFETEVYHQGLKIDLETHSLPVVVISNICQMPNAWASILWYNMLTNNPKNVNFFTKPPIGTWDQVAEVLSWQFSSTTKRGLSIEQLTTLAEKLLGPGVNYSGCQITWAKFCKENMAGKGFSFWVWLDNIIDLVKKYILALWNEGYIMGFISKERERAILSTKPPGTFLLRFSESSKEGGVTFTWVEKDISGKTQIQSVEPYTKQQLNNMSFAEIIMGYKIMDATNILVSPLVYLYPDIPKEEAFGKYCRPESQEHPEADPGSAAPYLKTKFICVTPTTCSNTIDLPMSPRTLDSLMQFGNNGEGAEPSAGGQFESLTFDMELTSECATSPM
Chain of Transcription factor Sp1 (Homo sapiens) (P08047 whole entry, looked up): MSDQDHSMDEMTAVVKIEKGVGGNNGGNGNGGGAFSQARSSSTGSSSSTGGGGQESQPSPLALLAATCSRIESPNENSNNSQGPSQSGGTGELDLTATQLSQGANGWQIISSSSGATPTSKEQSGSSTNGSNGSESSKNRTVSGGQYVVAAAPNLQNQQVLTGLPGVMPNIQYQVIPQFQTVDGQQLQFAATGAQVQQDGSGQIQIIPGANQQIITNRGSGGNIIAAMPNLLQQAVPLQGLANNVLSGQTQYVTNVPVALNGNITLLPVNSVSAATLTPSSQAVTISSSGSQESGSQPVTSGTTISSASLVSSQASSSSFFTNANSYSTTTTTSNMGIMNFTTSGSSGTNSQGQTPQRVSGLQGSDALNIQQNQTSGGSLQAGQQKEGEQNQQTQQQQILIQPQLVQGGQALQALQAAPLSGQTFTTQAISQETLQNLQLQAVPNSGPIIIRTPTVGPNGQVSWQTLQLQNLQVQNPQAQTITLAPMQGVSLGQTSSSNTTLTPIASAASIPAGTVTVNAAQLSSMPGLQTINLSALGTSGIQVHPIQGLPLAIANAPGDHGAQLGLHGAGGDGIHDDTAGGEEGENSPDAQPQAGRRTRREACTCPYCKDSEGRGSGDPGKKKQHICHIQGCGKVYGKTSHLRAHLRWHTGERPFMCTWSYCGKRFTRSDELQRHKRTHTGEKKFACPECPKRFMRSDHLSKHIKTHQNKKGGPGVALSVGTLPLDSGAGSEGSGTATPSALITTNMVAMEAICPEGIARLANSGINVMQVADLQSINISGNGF
Chain of X-box-binding protein 1 (Homo sapiens) (P17861 whole entry, looked up): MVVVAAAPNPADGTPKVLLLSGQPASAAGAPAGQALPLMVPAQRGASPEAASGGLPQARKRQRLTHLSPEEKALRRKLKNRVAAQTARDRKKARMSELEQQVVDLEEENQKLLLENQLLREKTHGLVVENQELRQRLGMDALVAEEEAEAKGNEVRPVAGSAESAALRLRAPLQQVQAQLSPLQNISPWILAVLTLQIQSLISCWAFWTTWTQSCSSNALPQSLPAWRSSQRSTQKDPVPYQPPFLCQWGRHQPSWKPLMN
Chain of Steroid hormone receptor ERR1 (Homo sapiens) (P11474 whole entry, looked up, the tested form may be a part): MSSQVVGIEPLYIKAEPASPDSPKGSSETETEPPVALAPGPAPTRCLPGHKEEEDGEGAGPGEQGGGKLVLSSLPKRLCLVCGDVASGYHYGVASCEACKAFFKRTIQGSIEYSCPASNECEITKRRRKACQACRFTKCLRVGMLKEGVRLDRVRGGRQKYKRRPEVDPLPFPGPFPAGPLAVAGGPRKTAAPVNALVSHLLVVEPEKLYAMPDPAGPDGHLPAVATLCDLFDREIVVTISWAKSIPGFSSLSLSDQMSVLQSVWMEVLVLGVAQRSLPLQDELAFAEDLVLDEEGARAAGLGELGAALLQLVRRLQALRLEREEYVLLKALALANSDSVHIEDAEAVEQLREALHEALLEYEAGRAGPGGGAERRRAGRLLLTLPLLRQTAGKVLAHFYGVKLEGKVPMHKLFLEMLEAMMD
Chain of Glucocorticoid receptor (Homo sapiens) (P04150 whole entry, looked up, the tested form may be a part): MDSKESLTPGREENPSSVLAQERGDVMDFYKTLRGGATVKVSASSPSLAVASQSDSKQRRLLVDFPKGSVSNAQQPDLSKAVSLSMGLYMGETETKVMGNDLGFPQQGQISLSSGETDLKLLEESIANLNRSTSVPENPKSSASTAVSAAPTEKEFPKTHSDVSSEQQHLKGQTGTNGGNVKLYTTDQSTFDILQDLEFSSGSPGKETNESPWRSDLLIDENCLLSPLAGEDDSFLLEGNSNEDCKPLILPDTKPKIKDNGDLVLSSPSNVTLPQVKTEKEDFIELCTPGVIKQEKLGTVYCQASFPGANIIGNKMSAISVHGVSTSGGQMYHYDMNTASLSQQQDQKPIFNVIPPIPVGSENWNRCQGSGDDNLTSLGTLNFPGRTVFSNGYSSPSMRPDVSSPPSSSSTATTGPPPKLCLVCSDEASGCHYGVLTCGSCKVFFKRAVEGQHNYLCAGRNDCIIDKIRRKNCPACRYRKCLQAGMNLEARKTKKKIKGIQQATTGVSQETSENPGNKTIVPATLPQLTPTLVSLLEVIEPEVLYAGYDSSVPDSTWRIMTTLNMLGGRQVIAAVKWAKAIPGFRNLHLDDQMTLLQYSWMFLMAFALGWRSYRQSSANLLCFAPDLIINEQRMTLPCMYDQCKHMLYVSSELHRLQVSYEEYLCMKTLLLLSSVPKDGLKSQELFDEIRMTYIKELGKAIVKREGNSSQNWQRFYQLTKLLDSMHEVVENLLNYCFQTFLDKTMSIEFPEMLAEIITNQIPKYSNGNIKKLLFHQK
Chain of Nuclear receptor subfamily 1 group I member 3 (Homo sapiens) (Q14994 whole entry, looked up, the tested form may be a part): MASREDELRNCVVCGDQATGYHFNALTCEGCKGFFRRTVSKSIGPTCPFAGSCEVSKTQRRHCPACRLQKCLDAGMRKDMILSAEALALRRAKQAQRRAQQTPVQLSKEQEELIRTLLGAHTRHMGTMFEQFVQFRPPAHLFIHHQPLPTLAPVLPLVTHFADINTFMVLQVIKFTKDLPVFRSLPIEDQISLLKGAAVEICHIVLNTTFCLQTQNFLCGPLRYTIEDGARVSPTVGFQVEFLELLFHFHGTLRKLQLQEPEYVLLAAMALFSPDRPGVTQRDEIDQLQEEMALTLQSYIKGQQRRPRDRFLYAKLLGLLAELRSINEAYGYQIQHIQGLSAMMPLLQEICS
Chain of Estrogen-related receptor gamma (Homo sapiens) (P62508 whole entry, looked up, the tested form may be a part): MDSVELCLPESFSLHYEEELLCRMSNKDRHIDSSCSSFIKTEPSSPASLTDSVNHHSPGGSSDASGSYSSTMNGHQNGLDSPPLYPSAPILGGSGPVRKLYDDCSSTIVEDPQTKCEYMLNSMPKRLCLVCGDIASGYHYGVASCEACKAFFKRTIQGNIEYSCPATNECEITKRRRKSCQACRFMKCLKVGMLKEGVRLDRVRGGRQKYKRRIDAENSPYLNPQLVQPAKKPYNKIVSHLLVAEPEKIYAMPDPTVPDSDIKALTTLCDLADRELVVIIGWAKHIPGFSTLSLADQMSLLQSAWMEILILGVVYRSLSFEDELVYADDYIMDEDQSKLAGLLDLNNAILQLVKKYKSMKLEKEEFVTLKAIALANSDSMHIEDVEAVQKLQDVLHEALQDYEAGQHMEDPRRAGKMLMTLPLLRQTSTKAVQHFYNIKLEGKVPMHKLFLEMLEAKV

CCOC(C)=O
not listed: [16] | [17] | [18] | [19] | [20]
inactive: all other assays above

Nc1ccc(O)c(C(=O)O)c1
active: [17] 44.6 µM
not listed: [10] | [14] | [19] | [20]
inactive: all other assays above

Cn1sccc1=O
active: [1] 142 µM | [4] 154 µM | [5] 153 µM | [6] 161 µM | [12] 160 µM
not listed: [11] | [14] | [17] | [19] | [20]
inactive: all other assays above

CC(C)[C@@H]1CC[C@@H](C)C[C@H]1O
not listed: [15] | [16] | [17] | [18] | [19] | [20]
inactive: all other assays above

O=C(O)CN(CCCN(CC(=O)O)CC(=O)O)CC(=O)O
not listed: [10] | [11] | [13] | [15] | [17] | [18] | [20]
inactive: all other assays above

c1ccc2c(c1)CCC2
not listed: [11] | [17] | [18] | [20]
inactive: all other assays above

NNc1nc(-c2ccc([N+](=O)[O-])cc2)cs1
not listed: [11] | [14] | [15] | [16] | [18]
inactive: all other assays above

CCOC(=O)CN[C@@H](C(=O)N1CC[C@H]1C(=O)NCc1ccc(/C(N)=N/O)cc1)C1CCCCC1
not listed: [11] | [13] | [17]
inactive: all other assays above

CCOCCOCC
not listed: [10] | [11] | [13] | [14] | [15] | [18] | [20]
inactive: all other assays above

CCOC=O
active: [17] 59.7 µM
not listed: [10] | [11] | [13] | [16] | [18] | [19] | [20]
inactive: all other assays above

CCCCCCCCCCCC(=O)O
active: [6] 52.7 µM and 60 µM | [12] 87 µM
inactive: [1] | [2] | [3] | [4] | [7] | [19] | [8] | [9] | [12] | [14]

CCCCCCCC(OC)OC
not listed: [6] | [11] | [13] | [14] | [15] | [16] | [18] | [20]
inactive: all other assays above

O=S(=O)(c1ccc(OCc2ccccc2)cc1)c1ccccc1O
inactive: [3] | [4] | [7] | [16] | [8] | [9] | [15]
active: [1] 7.94 µM | [2] 0.156 µM | [19] 54.4 µM | [10] 8.61 µM | [12] 31 µM

CC(C)(C)C1CCCCC1O (centres undefined)
not listed: [6] | [11] | [18] | [20]
inactive: all other assays above
